PubChem BioAssay (NCI)
About 79,000 compounds went through this panel and 15% of them were active in at least one assay; those are over-represented in the sample as a whole. A number with no mark means an inactive call. The source made the active and inactive calls. Rule as the data show it: active = growth inhibition above about 70%; inactive = the rest.

Columns and labels:
[1] = NCI Yeast Anticancer Drug Screen. Data for the rad50 strain (AID 155);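 also: 0% = growth of vehicle-only cultures of the same strain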; conditions: S. cerevisiae rad50 strain growth inhibition; at 50.0 µM; hits give high values
Method in brief: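 DNA repair mutant yeast, compound exposure, growth read-out; inhibition is taken relative to vehicle.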

[2] = NCI Yeast Anticancer Drug Screen. Data for the mec2-1 strain (AID 157); conditions: S. cerevisiae mec2-1 strain, at 50.0 µM, hits give high values
Method in brief: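 Using mec2-1 yeast: add compound, measure growth, express inhibition versus vehicle-treated cultures.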

[3] = NCI Yeast Anticancer Drug Screen. Data for the sgs1 mgt1 strain (AID 161);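 also: 0% = growth of cultures given vehicle only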; conditions: S. cerevisiae sgs1 mgt1 strain, at 50.0 µM, hits give high values
Method in brief: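 This yeast growth screen uses a strain with defined DNA-repair lesions; compound-treated growth is compared with vehicle-treated growth.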

[4] = NCI Yeast Anticancer Drug Screen. Data for the cln2 rad14 strain (AID 165);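 also: 0% = growth equal to vehicle treated cultures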; conditions: S. cerevisiae cln2 rad14 strain, at 50.0 µM, hits give high values
Method in brief: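 Yeast strain cln2 rad14, bearing defects in cell cycle control and DNA repair, serves as the test system; values reflect growth inhibition compared with vehicle.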

[5] = NCI Yeast Anticancer Drug Screen. Data for the bub3 strain (AID 167); conditions: S. cerevisiae bub3 mutant strain, at 50.0 µM, hits give high values
Method in brief: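 In this screen, a yeast mutant lacking normal mitotic checkpoint function is challenged with compound. Relative growth versus vehicle gives the inhibition value.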

[6] = NCI Yeast Anticancer Drug Screen. Data for the mlh1 rad18 strain (AID 175); conditions: S. cerevisiae mlh1 rad18 strain growth inhibition; at 50.0 µM; hits give high values
Method in brief: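 Steps: expose repair-defective yeast to compound; measure growth; express inhibition against vehicle-treated controls.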

Row | SMILES | growth inhibition [1] | growth inhibition [2] | growth inhibition [3] | growth inhibition [4] | growth inhibition [5] | growth inhibition [6]
1 | CC(=O)c1c(C)[nH]c(-c2ccccc2)c1NS(=O)(=O)c1ccc(N)cc1 | -0.2% | -3.45% | 25.4% | -13% | 4% | 8.95%
2 | COc1ccc(OC)c(NC(=O)CCCC(=O)C(C#N)c2ccccc2C)c1 (stereo unspecified) | 13.1% | -4.9% | -3.15% | 11.2% | 0.2% | 2.05%
3 | C=CCNC(=O)NCCCC(NC(C)=O)C(=O)NCc1ccccc1 (stereo unspecified) | -20.9% | -21.3% | -14.7% | 6.75% | -22.3% | -20.6%
4 | O=P1(O)c2ccccc2CCc2ccccc21 | 10.1% | -14.6% | 3.7% | 29.8% | -11% | 3.4%
5 | N#C/C(=C/c1cccs1)c1ccc(Cl)cc1 | -4.6% | -15.2% | -11.8% | -21.1% | -16.1% | 1.85%
6 | COc1cc(C=O)ccc1OC(=O)Nc1cccc(Cl)c1C | -0.55% | 18.6% | 15.8% | 1.9% | 37.2% | 17.8%
7 | CC1COC(c2ccc(C(C)C)cc2)O1 (stereo unspecified) | 7.5% | 0.35% | 0.25% | -8.9% | 0.55% | -4.4%
8 | O=C1c2ccccc2C(=O)N1CC(O)CCl (stereo unspecified) | -21.3% | -30.4% | -0.45% | 12% | -14.5% | -26.5%
9 | COC(=O)C(=O)C(C(=O)c1cccc2ccccc12)c1nc2n(c1O)C(=N)N=N2 (stereo unspecified) | 18.4% | 4.45% | 11.6% | -4.9% | -2.75% | 0.8%
10 | CCC(=O)c1ccc(OC(=O)Nc2ccc(Cl)cc2[N+](=O)[O-])cc1 | 2.25% | 42.8% | 38.5% | -0.75% | 26.2% | -124%
11 | CCOC(=O)C(=O)C1CC(c2ccccc2)=NNC1=O (stereo unspecified) | 23% | 26.5% | 12.9% | 23.1% | 31.1% | 26.2%
12 | O=C1CCC(=O)Nc2ccc3nc4ccccc4c(c3c2)SCCCCCCCCCCCCSc2c3ccccc3nc3ccc(cc23)N1 | -22.4% | -15.2% | -15.2% | -36.4% | -8.4% | -0.85%
13 | CN1C=CC=CC1=C1C(=O)c2ccccc2C1=O | 26.8% | 12.6% | 17.2% | 35.6% | -2.1% | 23.2%
14 | c1ccc(-c2oc3ccccc3c2-c2ccc(OCCN3CCCC3)cc2)cc1 | 99.5% (active) | 99.6% (active) | 99.7% (active) | 99.3% (active) | 99.3% (active) | 99.5% (active)
15 | COc1ccc2c(c1)CCC(c1nc3ccc(C)cc3[nH]c1=O)C2=O (stereo unspecified) | 7.95% | 8.5% | 7.95% | 9.1% | -4.65% | 22.6%
16 | COCCO[Si](OCCOC)(OCCOC)OCCOC | 4.3% | -10.2% | -1.25% | 11.9% | 7.4% | 10.2%
17 | O=C(O)CN(CC(=O)O)Cc1ccccc1 | -22.3% | 8.7% | 6.8% | -71.4% | 7.9% | 4.2%
18 | CN(C)c1cc(-c2ccccc2)oc(=O)c1Cl | 11.6% | -19.8% | -24.2% | -22.2% | -16.2% | -9.15%
19 | CCOC(=O)c1[nH]n(-c2ccccc2)c(=O)c1C=NC(=S)c1cccnc1 | -12.3% | 2.1% | -29.2% | 20.2% | -24.9% | -16.5%
20 | CC(=O)OC1CCC2(C)C3CCC4(C)C(C(C)CCCC(C)C)CCC4C3CC(=O)C23CC13 (stereo unspecified) | 32% | -3.85% | 13.2% | 6.9% | -6.3% | 17.9%
21 | Cc1ccc(S(=O)(=O)N/N=C2\CCC3CC2C3(C)C)cc1 (stereo unspecified) | 1% | 2.05% | -14.2% | -20.1% | -6.05% | 5.95%

Row | SMILES | growth inhibition [1] | growth inhibition [2] | growth inhibition [3] | growth inhibition [4] | growth inhibition [5] | growth inhibition [6]
22 | Cc1cc(=O)oc2cc3c(cc12)Oc1ccccc1O3 | -6.85% | -11.2% | -0.95% | 3.5% | 5.8% | -5%
23 | CCOC(=O)C/C(O)=C(\N=Nc1nc[nH]c1C(N)=O)C(=O)OCC | 1.2% | 23.7% | -9.9% | -1.8% | 16.1% | -0.65%
24 | C1CCc2[nH]nc(-c3n[nH]c4c3CCCCC4)c2CC1 | 9.25% | 3.35% | 19.9% | 9.95% | 12.3% | 18.5%
25 | CC1(C)COC(=O)/C1=C/C#N | 5.1% | 2.6% | -1.5% | -38.5% | -12.4% | 12.3%
26 | COc1ccc2c(c1OC)C(O)N1CCc3cc4c(cc3C1=C2C(=O)c1ccccc1)OCO4 (stereo unspecified) | 6.75% | 14.2% | 0.5% | -5.3% | 28.1% | 22.8%
27 | CC(=O)Nc1ccc(S(=O)(=O)Nc2cccc3ccccc23)cc1 | 23.2% | 7.4% | 18.6% | 42.8% | 57.6% | 21.6%
28 | O=c1nc2n(cc1F)C1OC(CCl)C(O)C1O2 (stereo unspecified) | 8.55% | -8% | 15.7% | 1.05% | 6.9% | 2.2%
29 | Cc1ccc(N=NC(=O)NNc2ccc(C)c([N+](=O)[O-])c2)cc1[N+](=O)[O-] | 55% | 3.9% | 17.6% | 16.1% | 6.45% | 32.4%
30 | CCC(C)C/C(C)=N\NC(N)=O (stereo unspecified) | 1.75% | 0.1% | 3.1% | 9.2% | -4.75% | 6.25%
31 | O=C(CCN1CCCCC1)Nc1ccc2sc3ccccc3c(=O)c2n1 | 51.9% | -19.7% | -0.6% | 9.1% | 11.1% | 10.7%
32 | CC1=C/C(=C(/c2cccc(S(=O)(=O)O)c2)c2cc(C)c(O)c(C(=O)O)c2)C=C(C(=O)O)C1=O | 4.4% | -21.8% | -3.7% | 25.2% | -3.7% | 9.05%
33 | Cc1cc(=O)[nH]c(NN2C(Cl)C(=O)C2c2cccc([N+](=O)[O-])c2)n1 (stereo unspecified) | 18.1% | -32.5% | -0.3% | -7.1% | -7.45% | -33.6%
34 | CC1S(=O)(=O)OCCCOS1(=O)=O | -22.8% | -19.2% | -9.95% | -13.2% | -2.45% | -17.6%
35 | CCCC(=O)Oc1ccc(Cl)cc1C | -2.3% | -1.05% | 2.85% | -57.6% | -13.6% | -3.85%
36 | CCCCCCCCOCC1S(=O)(=O)OCCOS1(=O)=O | -48.2% | -17.6% | -50.7% | -53.8% | -24.4% | -2.3%
37 | CCCCNC(=O)CSc1cc(Cl)c(Cl)cc1Cl | 15.2% | 9.1% | 16.6% | 19.1% | 25.6% | 13.2%
38 | Cc1cc(C(=O)O)ccc1C(=O)O | -13.8% | -31.6% | -1.95% | -39.4% | -20.4% | -25.1%
39 | COC1=C(C)C(=O)C2=C(C1=O)C1C3CC4=C(C(=O)C(OC)=C(C)C4=O)C(CNC(=O)C(C)O)N3C(C#N)C(C2)N1C (stereo unspecified) | 15.9% | 0.85% | 8.9% | 32.8% | -3.45% | 41.5%
40 | CCOC(=O)c1c(-c2ccc(Cl)cc2)c(C#N)c(=S)n(C2OC(COC(C)=O)C(OC(C)=O)C(OC(C)=O)C2OC(C)=O)c1C (stereo unspecified) | -0.4% | -8.75% | -1.75% | 24.1% | 17.5% | 5.7%
41 | O=c1ccocc1OC1OC(CO)C(O)C(O)C1O (stereo unspecified) | -3.95% | -26.4% | -21.1% | -1.35% | -32.3% | -23.1%
